According to the supplement of paper PMC9446081:
± gives the standard deviation of the averaged measurements.

Key:
Assay in all cases: relative enzymatic activity vs untreated control (fraction); higher = less inhibition
Settings in all cases: 100 µM; incubation time: 2 h at 37 C
[1] = system: DNA gyrase
Protocol: (§1)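 In vitro enzymatic inhibition assays (ProFoldin kits) for 12 purified essential E. coli enzymes or complexes, each treated with 218 active antibacterial compounds at 100 µM for 2 h at 37°C. Read-outs were fluorescence or absorbance (phosphate detection, dye binding), converted to activity via standard curves and expressed relative to untreated DMSO controls.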

[2] = target: DNA helicase (UniProt P0ACB1)
Protocol: as §1

[3] = target: DNA ligase (UniProt B1XA82)
Protocol: as §1

[4] = target: DNA polymerase (UniProt P10443)
Protocol: as §1

[5] = target: DNA primase (UniProt P0ABS7)
Protocol: as §1

[6] = target: GlmU (UniProt A7ZTU1)
Protocol: as §1

[7] = target: Guanlyate kinase (UniProt Q0TBG1)
Protocol: as §1

[8] = target: MurA (UniProt Q3YX52)
Protocol: as §1

[9] = target: T1, MurD (UniProt P14900)
T1 sequence (whole entry): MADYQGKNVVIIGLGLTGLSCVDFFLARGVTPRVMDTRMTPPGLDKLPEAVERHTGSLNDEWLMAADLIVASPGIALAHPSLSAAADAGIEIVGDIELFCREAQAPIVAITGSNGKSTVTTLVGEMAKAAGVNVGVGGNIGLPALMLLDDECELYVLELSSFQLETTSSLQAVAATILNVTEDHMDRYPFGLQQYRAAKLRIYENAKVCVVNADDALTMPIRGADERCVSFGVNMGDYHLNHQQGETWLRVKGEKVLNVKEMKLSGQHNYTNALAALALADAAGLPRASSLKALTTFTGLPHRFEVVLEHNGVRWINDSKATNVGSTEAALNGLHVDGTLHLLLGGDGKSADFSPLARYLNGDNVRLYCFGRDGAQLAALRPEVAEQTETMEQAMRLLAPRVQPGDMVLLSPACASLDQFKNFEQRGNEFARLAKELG
Protocol: as §1

[10] = target: T2, MurF (UniProt P11880)
T2 sequence (whole entry): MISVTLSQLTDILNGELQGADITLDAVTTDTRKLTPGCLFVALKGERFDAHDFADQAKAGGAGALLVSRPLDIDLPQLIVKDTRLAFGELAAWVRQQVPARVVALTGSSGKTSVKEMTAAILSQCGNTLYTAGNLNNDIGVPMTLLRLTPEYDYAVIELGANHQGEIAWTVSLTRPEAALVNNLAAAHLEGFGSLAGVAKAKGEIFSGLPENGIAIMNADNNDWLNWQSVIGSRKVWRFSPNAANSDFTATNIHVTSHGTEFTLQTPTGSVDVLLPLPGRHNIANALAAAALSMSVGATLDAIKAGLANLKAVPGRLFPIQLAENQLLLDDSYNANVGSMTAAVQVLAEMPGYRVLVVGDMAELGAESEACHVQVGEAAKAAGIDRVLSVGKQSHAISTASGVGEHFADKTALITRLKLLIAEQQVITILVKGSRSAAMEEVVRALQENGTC
Protocol: as §1

[11] = system: RNA polymerase
Protocol: as §1

Sequence of GlmU (A7ZTU1 whole entry, looked up): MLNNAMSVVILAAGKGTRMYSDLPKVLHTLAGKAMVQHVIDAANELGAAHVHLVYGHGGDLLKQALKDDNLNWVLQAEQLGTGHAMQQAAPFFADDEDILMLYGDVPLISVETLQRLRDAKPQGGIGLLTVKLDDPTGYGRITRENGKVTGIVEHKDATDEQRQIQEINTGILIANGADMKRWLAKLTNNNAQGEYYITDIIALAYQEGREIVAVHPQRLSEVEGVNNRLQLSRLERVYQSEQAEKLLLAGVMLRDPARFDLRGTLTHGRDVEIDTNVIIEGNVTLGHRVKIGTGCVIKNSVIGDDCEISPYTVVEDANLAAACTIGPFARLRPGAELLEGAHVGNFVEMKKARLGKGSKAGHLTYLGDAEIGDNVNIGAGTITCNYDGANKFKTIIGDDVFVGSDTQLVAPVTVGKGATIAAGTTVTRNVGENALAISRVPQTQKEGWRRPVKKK
Sequence of MurA (Q3YX52 whole entry): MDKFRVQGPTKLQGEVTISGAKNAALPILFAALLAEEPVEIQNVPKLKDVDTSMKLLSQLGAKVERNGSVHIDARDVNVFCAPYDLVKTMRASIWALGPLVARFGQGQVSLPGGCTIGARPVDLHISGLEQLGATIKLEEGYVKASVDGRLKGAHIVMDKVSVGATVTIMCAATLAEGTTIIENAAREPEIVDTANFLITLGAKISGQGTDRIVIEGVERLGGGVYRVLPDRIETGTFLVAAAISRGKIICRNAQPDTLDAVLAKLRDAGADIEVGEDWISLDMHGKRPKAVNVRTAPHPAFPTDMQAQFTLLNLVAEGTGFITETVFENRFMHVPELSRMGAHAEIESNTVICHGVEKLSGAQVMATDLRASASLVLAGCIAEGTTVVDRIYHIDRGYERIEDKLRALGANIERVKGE
Sequence of DNA ligase (B1XA82 whole entry): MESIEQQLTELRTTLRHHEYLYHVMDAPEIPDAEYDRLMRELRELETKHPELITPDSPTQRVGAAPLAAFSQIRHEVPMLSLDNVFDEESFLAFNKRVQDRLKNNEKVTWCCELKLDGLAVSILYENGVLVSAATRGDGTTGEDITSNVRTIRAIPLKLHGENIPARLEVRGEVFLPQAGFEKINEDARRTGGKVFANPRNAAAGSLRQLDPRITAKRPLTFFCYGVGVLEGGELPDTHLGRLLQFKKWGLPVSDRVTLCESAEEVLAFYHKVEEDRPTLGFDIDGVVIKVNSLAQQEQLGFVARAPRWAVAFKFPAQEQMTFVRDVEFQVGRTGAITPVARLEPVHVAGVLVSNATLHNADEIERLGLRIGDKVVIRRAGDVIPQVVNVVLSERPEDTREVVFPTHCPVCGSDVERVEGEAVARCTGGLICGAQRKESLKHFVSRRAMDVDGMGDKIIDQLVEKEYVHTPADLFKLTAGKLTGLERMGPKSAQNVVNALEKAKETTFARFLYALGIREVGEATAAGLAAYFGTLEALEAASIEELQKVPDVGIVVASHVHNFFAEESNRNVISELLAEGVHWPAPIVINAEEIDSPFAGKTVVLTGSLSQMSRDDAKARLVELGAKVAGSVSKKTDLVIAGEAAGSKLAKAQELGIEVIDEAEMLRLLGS
Sequence of DNA primase (P0ABS7 whole entry): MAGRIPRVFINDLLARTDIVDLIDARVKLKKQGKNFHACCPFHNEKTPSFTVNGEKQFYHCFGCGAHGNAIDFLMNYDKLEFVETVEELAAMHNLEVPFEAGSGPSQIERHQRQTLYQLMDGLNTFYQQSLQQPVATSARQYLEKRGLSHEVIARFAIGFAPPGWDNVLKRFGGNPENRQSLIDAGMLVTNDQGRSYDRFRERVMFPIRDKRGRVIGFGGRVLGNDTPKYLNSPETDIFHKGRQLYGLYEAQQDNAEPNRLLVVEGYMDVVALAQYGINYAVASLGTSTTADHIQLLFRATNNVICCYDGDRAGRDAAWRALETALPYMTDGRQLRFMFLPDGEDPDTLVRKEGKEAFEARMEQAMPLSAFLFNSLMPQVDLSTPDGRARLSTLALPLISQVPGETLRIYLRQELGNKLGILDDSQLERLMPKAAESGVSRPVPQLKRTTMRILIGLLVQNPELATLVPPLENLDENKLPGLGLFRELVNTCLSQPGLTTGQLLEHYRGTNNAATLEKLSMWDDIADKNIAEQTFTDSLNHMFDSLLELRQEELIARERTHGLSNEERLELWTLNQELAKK
Sequence of DNA polymerase (P10443 whole entry): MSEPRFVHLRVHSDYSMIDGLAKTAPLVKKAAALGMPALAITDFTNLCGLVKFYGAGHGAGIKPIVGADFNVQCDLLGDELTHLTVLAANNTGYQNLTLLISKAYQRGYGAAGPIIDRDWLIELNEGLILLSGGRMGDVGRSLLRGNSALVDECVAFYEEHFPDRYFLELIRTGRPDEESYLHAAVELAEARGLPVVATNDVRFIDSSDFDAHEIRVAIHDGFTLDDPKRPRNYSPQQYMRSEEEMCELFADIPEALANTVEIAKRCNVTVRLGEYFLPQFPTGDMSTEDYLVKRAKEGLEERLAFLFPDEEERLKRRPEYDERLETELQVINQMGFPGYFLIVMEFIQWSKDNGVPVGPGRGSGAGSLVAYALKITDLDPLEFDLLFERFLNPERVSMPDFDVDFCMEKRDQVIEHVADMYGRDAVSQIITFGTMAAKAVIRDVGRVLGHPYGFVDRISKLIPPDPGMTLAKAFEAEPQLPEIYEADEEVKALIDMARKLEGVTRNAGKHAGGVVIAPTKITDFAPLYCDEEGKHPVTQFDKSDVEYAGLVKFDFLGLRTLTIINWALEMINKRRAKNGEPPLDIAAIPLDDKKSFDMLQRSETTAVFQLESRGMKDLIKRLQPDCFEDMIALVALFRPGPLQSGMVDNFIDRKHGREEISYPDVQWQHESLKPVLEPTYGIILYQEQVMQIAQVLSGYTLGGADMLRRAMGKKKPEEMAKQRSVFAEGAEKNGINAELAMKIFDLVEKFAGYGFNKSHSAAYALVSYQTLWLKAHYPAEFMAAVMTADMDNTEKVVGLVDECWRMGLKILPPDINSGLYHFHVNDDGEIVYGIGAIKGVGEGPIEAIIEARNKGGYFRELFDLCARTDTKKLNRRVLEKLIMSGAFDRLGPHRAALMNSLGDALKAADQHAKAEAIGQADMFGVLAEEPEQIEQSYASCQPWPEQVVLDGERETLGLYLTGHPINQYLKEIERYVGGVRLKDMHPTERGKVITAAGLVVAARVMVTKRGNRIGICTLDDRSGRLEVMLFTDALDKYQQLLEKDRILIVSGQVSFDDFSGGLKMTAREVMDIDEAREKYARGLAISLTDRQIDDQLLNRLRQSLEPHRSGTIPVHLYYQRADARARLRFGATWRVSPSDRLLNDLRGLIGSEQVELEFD
Sequence of Guanlyate kinase (Q0TBG1 whole entry): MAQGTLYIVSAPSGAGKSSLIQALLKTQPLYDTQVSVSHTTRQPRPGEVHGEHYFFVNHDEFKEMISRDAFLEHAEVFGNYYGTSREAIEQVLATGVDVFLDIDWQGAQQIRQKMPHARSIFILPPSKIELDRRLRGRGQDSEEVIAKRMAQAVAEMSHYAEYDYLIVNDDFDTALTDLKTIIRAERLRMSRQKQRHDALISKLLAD
Sequence of DNA helicase (P0ACB1 whole entry): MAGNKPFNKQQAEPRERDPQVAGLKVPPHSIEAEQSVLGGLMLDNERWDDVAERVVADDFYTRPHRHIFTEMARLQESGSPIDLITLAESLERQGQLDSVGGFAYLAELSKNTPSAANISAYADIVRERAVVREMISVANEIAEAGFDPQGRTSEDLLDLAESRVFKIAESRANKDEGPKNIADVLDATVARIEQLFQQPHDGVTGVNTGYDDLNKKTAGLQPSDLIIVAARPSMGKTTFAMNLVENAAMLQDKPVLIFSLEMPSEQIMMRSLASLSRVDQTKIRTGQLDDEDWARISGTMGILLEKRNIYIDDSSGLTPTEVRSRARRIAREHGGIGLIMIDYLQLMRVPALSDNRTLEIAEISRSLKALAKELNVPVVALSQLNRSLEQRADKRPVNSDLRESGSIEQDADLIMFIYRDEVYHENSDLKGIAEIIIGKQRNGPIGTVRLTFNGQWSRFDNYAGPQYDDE

| SMILES | relative enzymatic activity [1] | relative enzymatic activity [2] | relative enzymatic activity [3] | relative enzymatic activity [4] | relative enzymatic activity [5] | relative enzymatic activity [6] | relative enzymatic activity [7] | relative enzymatic activity [8] | relative enzymatic activity [9] | relative enzymatic activity [10] | relative enzymatic activity [11] |
| --- | --- | --- | --- | --- | --- | --- | --- | --- | --- | --- | --- |
| CON=C(C(=O)NC1C(=O)N2C(C(=O)OCOC(=O)C(C)(C)C)=C(C=Cc3scnc3C)CSC12)c1csc(N)n1 (centres undefined) | 0.894 ± 0.26 | 0.379 ± 0.064 | 1.24 ± 0.4 | 1.24 ± 0.33 | 0.894 ± 0.029 | 0.914 ± 0.031 | 0.794 ± 0.14 | 0.253 ± 0.062 | 0.568 ± 0.41 | 0.893 ± 0.24 | 0.872 ± 0.034 |
| Cc1c(N)nc([C@H](CC(N)=O)NC[C@H](N)C(N)=O)nc1C(=O)N[C@H](C(=O)N[C@H](C)[C@@H](O)[C@H](C)C(=O)N[C@H](C(=O)NCCc1nc(-c2nc(C(=O)NCCCNCCCCN)cs2)cs1)[C@@H](C)O)[C@@H](O[C@@H]1O[C@@H](CO)[C@@H](O)[C@H](O)[C@@H]1O[C@@H]1O[C@H](CO)[C@@H](O)[C@H](OC(N)=O)[C@@H]1O)c1c[nH]cn1 | 0.0474 ± 0.067 | 0.732 ± 0.39 | 0.811 ± 0.15 | 0.308 ± 0.022 | 0.762 ± 0.041 | 0.988 ± 0.023 | 0.871 ± 0.084 | 0.872 ± 0.13 | 0.622 ± 0.4 | 0.281 ± 0.39 | 0.75 ± 0.034 |
| Cn1sccc1=O | 0.437 ± 0.62 | 0.607 ± 0.19 | 1 ± 0.053 | 1 ± 0.17 | 0.8591 ± 0.0028 | 0.622 ± 0.045 | 0.903 ± 0.084 | 0.0867 ± 0.0083 | 0.579 ± 0.4 | 0.968 ± 0.27 | 0.847 ± 0.097 |
| CCn1cc(C(=O)O)c(=O)c2cc(F)c(N3CCNC(C)C3)c(F)c21.Cl (centres undefined) | 0.0253 ± 0.036 | 0.786 ± 0.38 | 1.442 ± 0.0066 | 1.29 ± 0.3 | 0.712 ± 0.2 | 1.09 ± 0.16 | 1 ± 0.097 | 0.728 ± 0.031 | 0.577 ± 0.38 | 0.554 ± 0.78 | 1.16 ± 0.36 |
| O=C([O-])CCC(=O)OCC(NC(=O)C(Cl)Cl)C(O)c1ccc([N+](=O)[O-])cc1.[Na+] (centres undefined) | 1.05 ± 0.13 | 0.463 ± 0.053 | 0.965 ± 0.047 | 1.27 ± 0.34 | 0.718 ± 0.2 | 1.02 ± 0.042 | 1.025 ± 0.0099 | 0.872 ± 0.038 | 0.578 ± 0.37 | 0.957 ± 0.19 | 0.838 ± 0.064 |
| Cc1nnc(SCC2=C(C(=O)O)N3C(=O)[C@@H](NC(=O)Cn4cnnn4)[C@H]3SC2)s1 | 0.719 ± 0.43 | 0.348 ± 0.37 | 0.987 ± 0.14 | 1.17 ± 0.26 | 0.792 ± 0.035 | 0.995 ± 0.059 | 0.9645 ± 0.0053 | 0.137 ± 0.029 | 0.604 ± 0.41 | 0.96 ± 0.22 | 0.862 ± 0.057 |
| CC[C@H]1OC(=O)[C@H](C)[C@@H](O[C@H]2C[C@@](C)(OC)[C@@H](O)[C@H](C)O2)[C@H](C)[C@@H](O[C@@H]2O[C@H](C)C[C@H](N(C)C)[C@H]2O)[C@](C)(O)C[C@@H](C)C(=O)[C@H](C)[C@@H](O)[C@]1(C)O | 0.598 ± 0.22 | 0.608 ± 0.21 | 0.92 ± 0.048 | 0.503 ± 0.71 | 0.838 ± 0.027 | 0.9665 ± 0.0044 | 0.961 ± 0.098 | 0.848 ± 0.071 | 0.584 ± 0.39 | 0.939 ± 0.22 | 0.863 ± 0.024 |
| COC1C=COC2(C)Oc3c(C)c(O)c4c(O)c(c(C=NN5CCN(C)CC5)c(O)c4c3C2=O)NC(=O)C(C)=CC=CC(C)C(O)C(C)C(O)C(C)C(OC(C)=O)C1C (centres undefined) | 0.468 ± 0.18 | 0.717 ± 0.33 | 0.8414 ± 0.0057 | 0.862 ± 0.32 | 0.507 ± 0.0061 | 0.288 ± 0.02 | 0.399 ± 0.0045 | 0.0919 ± 0.015 | 0.175 ± 0.081 | 0.464 ± 0.051 | 0.0875 ± 0.0034 |
| O=C(O)c1cn(C2CC2)c2cc(N3CCC(O)(COc4ccc(N5C[C@H](CO)OC5=O)cc4F)CC3)c(F)cc2c1=O | 0.0421 ± 0.059 | 0.414 ± 0.095 | 0.9068 ± 0.0026 | 1.13 ± 0.22 | 0.851 ± 0.039 | 0.9967 ± 0.0077 | 0.905 ± 0.15 | 0.608 ± 0.25 | 0.583 ± 0.39 | 1.22 ± 0.022 | 0.8 ± 0.067 |
